{"source": "paper PMC7862700", "about": "“An all-to-all approach to the identification of sequence-specific readers for epigenetic DNA modifications on cytosine”", "assay_in_all_cases": "DAPPL (digital affinity profiling via proximity ligation, sequencing); 10 mM Tris-HCl pH 7.5, 50 mM NaCl, 1 mM DTT, 4% glycerol, room temperature, 30 min; GST-TFs on glutathione beads, 16-mer random dsDNA library, 0.1% formaldehyde crosslink after washing; high values mean tight binding", "key": {"FEV": {"molecular_target": "T1, FEV (Homo sapiens, UniProt Q99581 1-238)", "T1 sequence": "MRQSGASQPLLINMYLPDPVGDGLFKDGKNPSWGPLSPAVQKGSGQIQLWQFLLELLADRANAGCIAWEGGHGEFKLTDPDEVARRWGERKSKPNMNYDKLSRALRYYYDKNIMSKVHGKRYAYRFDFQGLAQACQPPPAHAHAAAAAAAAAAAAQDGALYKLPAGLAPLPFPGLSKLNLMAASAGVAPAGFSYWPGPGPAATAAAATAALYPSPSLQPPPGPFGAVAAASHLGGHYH", "conditions": "protein: recombinant; tags: N-terminal GST; dsDNA, one strand shown", "procedure,_shortened": "(§1)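 Sequencing on an Illumina NextSeq500 followed washing, crosslinking with 0.1% formaldehyde, proximity ligation (BsaI/T4 ligase, 1 h, 37 °C) and PCR amplification of pools that had been incubated for 30 min at room temperature with 200 nmole of a random double-stranded 16-mer DNA library in Tris/NaCl/DTT/glycerol buffer. Each pool held DNA-barcoded human transcription factors, expressed in yeast as GST fusions and captured on glutathione beads, plus a tag-only sample. Binding signal is a hexamer's read frequency for a factor divided by its frequency in the tag-only sample.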"}, "ETV5": {"molecular_target": "ETV5 (Homo sapiens, UniProt P41161 1-510)", "sequence (P41161 whole entry)": "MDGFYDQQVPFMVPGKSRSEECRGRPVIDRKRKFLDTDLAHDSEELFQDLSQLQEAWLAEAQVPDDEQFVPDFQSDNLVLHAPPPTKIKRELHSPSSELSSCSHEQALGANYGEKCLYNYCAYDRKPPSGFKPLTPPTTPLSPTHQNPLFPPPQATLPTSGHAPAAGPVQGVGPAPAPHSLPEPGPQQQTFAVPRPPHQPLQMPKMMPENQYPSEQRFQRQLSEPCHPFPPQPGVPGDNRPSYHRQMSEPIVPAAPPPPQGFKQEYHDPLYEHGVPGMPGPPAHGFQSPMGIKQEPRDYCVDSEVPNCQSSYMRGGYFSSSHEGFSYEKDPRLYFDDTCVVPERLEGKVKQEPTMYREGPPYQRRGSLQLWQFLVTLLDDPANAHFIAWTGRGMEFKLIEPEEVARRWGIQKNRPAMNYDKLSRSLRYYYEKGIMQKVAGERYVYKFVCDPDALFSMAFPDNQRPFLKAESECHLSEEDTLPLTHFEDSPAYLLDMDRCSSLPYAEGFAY", "conditions": "protein: recombinant; tags: N-terminal GST; dsDNA, one strand shown", "procedure,_shortened": "as §1"}, "HSF1": {"molecular_target": "HSF1 (Homo sapiens, UniProt Q00613 1-529)", "sequence (Q00613 whole entry)": "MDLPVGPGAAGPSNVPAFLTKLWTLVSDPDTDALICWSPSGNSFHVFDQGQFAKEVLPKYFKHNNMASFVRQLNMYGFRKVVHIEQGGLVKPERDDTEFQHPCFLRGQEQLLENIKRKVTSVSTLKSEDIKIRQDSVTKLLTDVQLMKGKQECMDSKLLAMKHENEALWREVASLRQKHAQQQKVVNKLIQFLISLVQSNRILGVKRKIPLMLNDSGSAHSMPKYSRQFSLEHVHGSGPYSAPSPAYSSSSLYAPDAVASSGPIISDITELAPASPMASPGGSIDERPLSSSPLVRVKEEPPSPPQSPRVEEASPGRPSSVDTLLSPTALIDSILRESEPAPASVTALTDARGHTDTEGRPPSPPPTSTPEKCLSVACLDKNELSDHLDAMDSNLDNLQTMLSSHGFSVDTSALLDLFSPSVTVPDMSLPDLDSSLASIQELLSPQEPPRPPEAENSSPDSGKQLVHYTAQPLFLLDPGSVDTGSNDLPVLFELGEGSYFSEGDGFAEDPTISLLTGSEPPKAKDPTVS", "conditions": "protein: recombinant; tags: N-terminal GST; chain copies: 3; dsDNA, one strand shown", "procedure,_shortened": "as §1"}, "SPIC": {"molecular_target": "T2, SPIC (Homo sapiens, UniProt Q8N5J4 1-248)", "T2 sequence": "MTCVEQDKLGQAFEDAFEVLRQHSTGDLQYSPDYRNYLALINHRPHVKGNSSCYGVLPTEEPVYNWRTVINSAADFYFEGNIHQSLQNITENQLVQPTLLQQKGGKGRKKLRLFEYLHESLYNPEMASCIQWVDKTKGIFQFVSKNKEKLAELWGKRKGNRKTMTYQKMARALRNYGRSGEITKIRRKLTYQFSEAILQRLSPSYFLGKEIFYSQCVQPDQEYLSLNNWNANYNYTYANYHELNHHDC", "conditions": "protein: recombinant; tags: N-terminal GST; dsDNA, one strand shown", "procedure,_shortened": "as §1"}, "ELF4": {"molecular_target": "ELF4 (Homo sapiens, UniProt Q99607 1-663)", "sequence (Q99607 whole entry)": "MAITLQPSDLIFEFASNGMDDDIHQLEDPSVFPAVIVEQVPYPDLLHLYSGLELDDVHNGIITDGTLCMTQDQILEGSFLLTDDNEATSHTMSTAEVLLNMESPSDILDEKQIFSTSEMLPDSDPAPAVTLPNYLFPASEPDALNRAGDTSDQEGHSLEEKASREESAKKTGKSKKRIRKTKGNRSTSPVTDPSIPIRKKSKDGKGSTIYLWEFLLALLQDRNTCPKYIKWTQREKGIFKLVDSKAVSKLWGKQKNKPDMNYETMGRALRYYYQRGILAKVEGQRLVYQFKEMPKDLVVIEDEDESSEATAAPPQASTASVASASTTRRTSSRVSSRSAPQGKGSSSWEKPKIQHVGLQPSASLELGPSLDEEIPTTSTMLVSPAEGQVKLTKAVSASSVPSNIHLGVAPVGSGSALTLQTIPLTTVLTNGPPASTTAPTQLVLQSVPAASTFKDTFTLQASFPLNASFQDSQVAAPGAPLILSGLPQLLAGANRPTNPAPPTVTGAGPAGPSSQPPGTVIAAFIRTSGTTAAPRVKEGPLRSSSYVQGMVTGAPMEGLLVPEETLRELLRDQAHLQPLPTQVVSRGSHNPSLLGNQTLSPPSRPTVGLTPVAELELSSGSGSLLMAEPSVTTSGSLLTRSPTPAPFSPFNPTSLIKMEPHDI", "conditions": "protein: recombinant; tags: N-terminal GST; dsDNA, one strand shown", "procedure,_shortened": "as §1"}, "ELK4": {"molecular_target": "T3, ELK4 (Homo sapiens, UniProt P28324-2 1-405)", "T3 sequence": "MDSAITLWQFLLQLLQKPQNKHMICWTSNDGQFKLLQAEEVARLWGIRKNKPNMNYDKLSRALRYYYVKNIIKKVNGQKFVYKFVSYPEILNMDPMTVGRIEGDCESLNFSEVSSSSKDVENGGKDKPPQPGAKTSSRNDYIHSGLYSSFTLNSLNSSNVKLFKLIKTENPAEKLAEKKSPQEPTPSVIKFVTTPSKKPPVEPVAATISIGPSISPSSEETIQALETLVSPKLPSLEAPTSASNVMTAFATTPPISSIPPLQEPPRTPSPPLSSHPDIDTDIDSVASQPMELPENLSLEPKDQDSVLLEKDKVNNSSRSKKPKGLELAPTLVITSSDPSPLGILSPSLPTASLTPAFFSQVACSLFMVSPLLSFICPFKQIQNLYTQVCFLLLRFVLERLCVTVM", "conditions": "protein: recombinant; tags: N-terminal GST; dsDNA, one strand shown", "procedure,_shortened": "as §1"}, "ETV2": {"molecular_target": "T4, ETV2 (Homo sapiens, UniProt O00321 1-342)", "T4 sequence": "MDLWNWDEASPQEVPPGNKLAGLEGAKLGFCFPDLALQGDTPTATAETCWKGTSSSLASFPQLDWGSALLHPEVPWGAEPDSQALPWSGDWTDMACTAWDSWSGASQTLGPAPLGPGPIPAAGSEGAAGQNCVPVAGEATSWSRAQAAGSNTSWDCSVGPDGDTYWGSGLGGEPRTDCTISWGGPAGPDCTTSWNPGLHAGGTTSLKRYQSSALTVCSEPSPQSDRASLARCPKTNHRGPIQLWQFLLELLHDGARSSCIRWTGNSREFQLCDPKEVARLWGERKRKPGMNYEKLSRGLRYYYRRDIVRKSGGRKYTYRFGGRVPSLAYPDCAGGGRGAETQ", "conditions": "protein: recombinant; tags: N-terminal GST; dsDNA, one strand shown", "procedure,_shortened": "as §1"}, "ELF3": {"molecular_target": "T5, ELF3 (Homo sapiens, UniProt P78545 1-371)", "T5 sequence": "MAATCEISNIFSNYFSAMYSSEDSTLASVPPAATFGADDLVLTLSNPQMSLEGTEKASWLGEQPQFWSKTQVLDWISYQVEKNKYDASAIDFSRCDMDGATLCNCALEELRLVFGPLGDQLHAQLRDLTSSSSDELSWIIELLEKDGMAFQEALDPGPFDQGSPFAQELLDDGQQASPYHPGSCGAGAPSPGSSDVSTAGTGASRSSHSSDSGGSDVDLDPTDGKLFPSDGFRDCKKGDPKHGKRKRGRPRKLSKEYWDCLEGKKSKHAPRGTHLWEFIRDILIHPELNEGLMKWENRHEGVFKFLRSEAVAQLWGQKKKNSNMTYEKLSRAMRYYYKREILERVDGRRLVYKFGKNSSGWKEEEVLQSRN", "conditions": "protein: recombinant; tags: N-terminal GST; dsDNA, one strand shown", "procedure,_shortened": "as §1"}, "CRX": {"molecular_target": "CRX (Homo sapiens, UniProt O43186 1-299)", "sequence (O43186 whole entry)": "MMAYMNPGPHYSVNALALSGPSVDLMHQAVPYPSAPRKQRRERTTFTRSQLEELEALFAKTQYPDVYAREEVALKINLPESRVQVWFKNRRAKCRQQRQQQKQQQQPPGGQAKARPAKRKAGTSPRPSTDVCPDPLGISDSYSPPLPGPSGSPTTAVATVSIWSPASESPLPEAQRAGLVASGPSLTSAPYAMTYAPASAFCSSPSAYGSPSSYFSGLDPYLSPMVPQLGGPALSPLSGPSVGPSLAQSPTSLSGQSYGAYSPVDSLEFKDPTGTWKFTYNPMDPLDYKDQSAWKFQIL", "conditions": "protein: recombinant; tags: N-terminal GST; dsDNA, one strand shown", "procedure,_shortened": "as §1"}, "ETV1": {"molecular_target": "ETV1 (Homo sapiens, UniProt P50549 1-477)", "sequence (P50549 whole entry)": "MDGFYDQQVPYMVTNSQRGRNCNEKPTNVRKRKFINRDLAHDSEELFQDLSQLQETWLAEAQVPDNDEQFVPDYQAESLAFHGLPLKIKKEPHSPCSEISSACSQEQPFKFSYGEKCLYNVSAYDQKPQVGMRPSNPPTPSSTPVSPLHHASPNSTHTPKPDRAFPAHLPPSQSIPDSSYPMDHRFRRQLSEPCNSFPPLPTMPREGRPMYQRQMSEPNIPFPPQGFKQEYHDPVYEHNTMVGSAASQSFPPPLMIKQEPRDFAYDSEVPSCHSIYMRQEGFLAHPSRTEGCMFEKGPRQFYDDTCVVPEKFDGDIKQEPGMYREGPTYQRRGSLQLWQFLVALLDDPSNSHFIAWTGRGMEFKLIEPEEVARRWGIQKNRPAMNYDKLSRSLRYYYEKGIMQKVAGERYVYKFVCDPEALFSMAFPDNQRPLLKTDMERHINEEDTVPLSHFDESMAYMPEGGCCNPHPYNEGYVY", "conditions": "protein: recombinant; tags: N-terminal GST; dsDNA, one strand shown", "procedure,_shortened": "as §1"}}, "data": [{"sequence": "TTGATG", "values": [{"measurement": "binding signal", "setting": "FEV", "result": "1.52 fold enrichment (6-mer frequency, TF over GST control)"}, {"measurement": "binding signal", "setting": "ETV5", "result": "1.73 fold enrichment (6-mer frequency, TF over GST control)"}, {"measurement": "binding signal", "setting": "HSF1", "result": "1.43 fold enrichment (6-mer frequency, TF over GST control)"}, {"measurement": "binding signal", "setting": "SPIC", "result": "1.59 fold enrichment (6-mer frequency, TF over GST control)"}, {"measurement": "binding signal", "setting": "ELF4", "result": "1.63 fold enrichment (6-mer frequency, TF over GST control)"}, {"measurement": "binding signal", "setting": "ELK4", "result": "1.52 fold enrichment (6-mer frequency, TF over GST control)"}, {"measurement": "binding signal", "setting": "ETV2", "result": "1.53 fold enrichment (6-mer frequency, TF over GST control)"}, {"measurement": "binding signal", "setting": "ELF3", "result": "1.81 fold enrichment (6-mer frequency, TF over GST control)"}, {"measurement": "binding signal", "setting": "CRX", "result": "1.5 fold enrichment (6-mer frequency, TF over GST control)"}, {"measurement": "binding signal", "setting": "ETV1", "result": "1.67 fold enrichment (6-mer frequency, TF over GST control)"}]}, {"sequence": "GTTTTT", "values": [{"measurement": "binding signal", "setting": "FEV", "result": "1.23 fold enrichment (6-mer frequency, TF over GST control)"}, {"measurement": "binding signal", "setting": "ETV5", "result": "1.31 fold enrichment (6-mer frequency, TF over GST control)"}, {"measurement": "binding signal", "setting": "HSF1", "result": "1.21 fold enrichment (6-mer frequency, TF over GST control)"}, {"measurement": "binding signal", "setting": "SPIC", "result": "1.41 fold enrichment (6-mer frequency, TF over GST control)"}, {"measurement": "binding signal", "setting": "ELF4", "result": "1.33 fold enrichment (6-mer frequency, TF over GST control)"}, {"measurement": "binding signal", "setting": "ELK4", "result": "1.32 fold enrichment (6-mer frequency, TF over GST control)"}, {"measurement": "binding signal", "setting": "ETV2", "result": "1.38 fold enrichment (6-mer frequency, TF over GST control)"}, {"measurement": "binding signal", "setting": "ELF3", "result": "1.29 fold enrichment (6-mer frequency, TF over GST control)"}, {"measurement": "binding signal", "setting": "CRX", "result": "1.13 fold enrichment (6-mer frequency, TF over GST control)"}, {"measurement": "binding signal", "setting": "ETV1", "result": "1.24 fold enrichment (6-mer frequency, TF over GST control)"}]}, {"sequence": "TACACC", "values": [{"measurement": "binding signal", "setting": "FEV", "result": "1.2 fold enrichment (6-mer frequency, TF over GST control)"}, {"measurement": "binding signal", "setting": "ETV5", "result": "1.15 fold enrichment (6-mer frequency, TF over GST control)"}, {"measurement": "binding signal", "setting": "HSF1", "result": "1.03 fold enrichment (6-mer frequency, TF over GST control)"}, {"measurement": "binding signal", "setting": "SPIC", "result": "1.3 fold enrichment (6-mer frequency, TF over GST control)"}, {"measurement": "binding signal", "setting": "ELF4", "result": "1.22 fold enrichment (6-mer frequency, TF over GST control)"}, {"measurement": "binding signal", "setting": "ELK4", "result": "1.16 fold enrichment (6-mer frequency, TF over GST control)"}, {"measurement": "binding signal", "setting": "ETV2", "result": "1.19 fold enrichment (6-mer frequency, TF over GST control)"}, {"measurement": "binding signal", "setting": "ELF3", "result": "1.11 fold enrichment (6-mer frequency, TF over GST control)"}, {"measurement": "binding signal", "setting": "CRX", "result": "1.06 fold enrichment (6-mer frequency, TF over GST control)"}, {"measurement": "binding signal", "setting": "ETV1", "result": "1.25 fold enrichment (6-mer frequency, TF over GST control)"}]}, {"sequence": "GCACTT", "values": [{"measurement": "binding signal", "setting": "FEV", "result": "2.33 fold enrichment (6-mer frequency, TF over GST control)"}, {"measurement": "binding signal", "setting": "ETV5", "result": "1.88 fold enrichment (6-mer frequency, TF over GST control)"}, {"measurement": "binding signal", "setting": "HSF1", "result": "1.17 fold enrichment (6-mer frequency, TF over GST control)"}, {"measurement": "binding signal", "setting": "SPIC", "result": "1.63 fold enrichment (6-mer frequency, TF over GST control)"}, {"measurement": "binding signal", "setting": "ELF4", "result": "1.77 fold enrichment (6-mer frequency, TF over GST control)"}, {"measurement": "binding signal", "setting": "ELK4", "result": "1.62 fold enrichment (6-mer frequency, TF over GST control)"}, {"measurement": "binding signal", "setting": "ETV2", "result": "1.66 fold enrichment (6-mer frequency, TF over GST control)"}, {"measurement": "binding signal", "setting": "ELF3", "result": "1.85 fold enrichment (6-mer frequency, TF over GST control)"}, {"measurement": "binding signal", "setting": "CRX", "result": "1.16 fold enrichment (6-mer frequency, TF over GST control)"}, {"measurement": "binding signal", "setting": "ETV1", "result": "1.86 fold enrichment (6-mer frequency, TF over GST control)"}]}]}
